Assay in all cases: cross-linking mass spectrometry
One assay deals with NUP205 (UniProt Q92621). Conditions: SIA, in cells.
A further assay has as its target PDE12 (UniProt Q6L8Q7). The settings on record: SIA, in cells.
The next assay has as its target PDIA3 (UniProt P30101). Conditions: SBAP, in cells.
In the next assay the target is PGK2 (UniProt P07205). The settings on record: SIA, in cells.
The target of another assay is PHF5A (UniProt Q7RTV0). Conditions: in cells.
Another assay addresses PKM (UniProt P14618). Conditions: SBAP, in cells.

Sequence of PHF5A (Q7RTV0 whole entry): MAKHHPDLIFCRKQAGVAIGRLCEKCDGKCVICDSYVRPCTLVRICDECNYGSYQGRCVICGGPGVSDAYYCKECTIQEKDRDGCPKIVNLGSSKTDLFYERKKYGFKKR
Sequence of NUP98, P52948 (P52948 whole entry): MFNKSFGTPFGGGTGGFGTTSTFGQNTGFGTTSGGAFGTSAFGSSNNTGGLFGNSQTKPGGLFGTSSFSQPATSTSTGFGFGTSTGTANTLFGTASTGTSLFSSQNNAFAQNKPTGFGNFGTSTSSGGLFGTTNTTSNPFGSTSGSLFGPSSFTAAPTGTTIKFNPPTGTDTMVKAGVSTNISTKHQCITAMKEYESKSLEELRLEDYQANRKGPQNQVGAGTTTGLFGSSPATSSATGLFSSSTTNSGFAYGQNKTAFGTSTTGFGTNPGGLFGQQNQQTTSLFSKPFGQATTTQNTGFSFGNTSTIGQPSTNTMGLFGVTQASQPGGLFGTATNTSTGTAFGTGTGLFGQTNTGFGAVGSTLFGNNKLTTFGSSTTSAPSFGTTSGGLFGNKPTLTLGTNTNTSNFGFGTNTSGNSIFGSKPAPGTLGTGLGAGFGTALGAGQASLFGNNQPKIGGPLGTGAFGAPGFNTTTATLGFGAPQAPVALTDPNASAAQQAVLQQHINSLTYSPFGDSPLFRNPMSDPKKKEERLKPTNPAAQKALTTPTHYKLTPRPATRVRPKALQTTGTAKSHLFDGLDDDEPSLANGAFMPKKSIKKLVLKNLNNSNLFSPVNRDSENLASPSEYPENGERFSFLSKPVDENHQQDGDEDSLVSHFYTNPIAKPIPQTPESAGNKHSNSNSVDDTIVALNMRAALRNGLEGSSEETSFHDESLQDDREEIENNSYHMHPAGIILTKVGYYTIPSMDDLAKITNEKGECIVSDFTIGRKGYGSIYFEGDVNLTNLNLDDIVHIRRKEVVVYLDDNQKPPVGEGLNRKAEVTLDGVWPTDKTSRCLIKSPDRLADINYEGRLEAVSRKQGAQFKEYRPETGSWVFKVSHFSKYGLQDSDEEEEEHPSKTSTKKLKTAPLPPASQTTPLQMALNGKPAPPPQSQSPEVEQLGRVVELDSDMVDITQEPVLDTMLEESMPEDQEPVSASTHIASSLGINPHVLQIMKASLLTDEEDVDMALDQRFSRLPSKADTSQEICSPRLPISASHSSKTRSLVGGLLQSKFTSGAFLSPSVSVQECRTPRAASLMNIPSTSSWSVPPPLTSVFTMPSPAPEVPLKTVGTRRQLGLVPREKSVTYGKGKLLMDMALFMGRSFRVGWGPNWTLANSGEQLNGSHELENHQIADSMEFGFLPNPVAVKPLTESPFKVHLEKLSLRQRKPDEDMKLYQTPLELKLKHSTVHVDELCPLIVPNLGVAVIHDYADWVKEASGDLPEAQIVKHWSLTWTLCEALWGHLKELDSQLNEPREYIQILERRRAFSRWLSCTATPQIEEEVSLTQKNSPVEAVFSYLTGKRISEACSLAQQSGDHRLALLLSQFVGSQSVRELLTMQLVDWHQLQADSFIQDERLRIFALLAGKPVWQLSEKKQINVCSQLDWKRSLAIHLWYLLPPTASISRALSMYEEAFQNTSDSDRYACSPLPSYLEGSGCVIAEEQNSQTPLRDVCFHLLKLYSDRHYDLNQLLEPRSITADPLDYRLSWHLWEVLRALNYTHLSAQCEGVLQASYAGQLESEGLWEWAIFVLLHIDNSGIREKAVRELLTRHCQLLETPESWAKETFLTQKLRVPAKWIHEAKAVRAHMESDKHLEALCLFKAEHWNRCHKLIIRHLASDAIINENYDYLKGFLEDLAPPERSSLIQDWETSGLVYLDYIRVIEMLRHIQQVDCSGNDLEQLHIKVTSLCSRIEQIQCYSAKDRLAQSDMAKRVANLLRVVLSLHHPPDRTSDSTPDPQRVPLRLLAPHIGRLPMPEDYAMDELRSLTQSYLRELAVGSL
Sequence of PDE12 (Q6L8Q7 whole entry): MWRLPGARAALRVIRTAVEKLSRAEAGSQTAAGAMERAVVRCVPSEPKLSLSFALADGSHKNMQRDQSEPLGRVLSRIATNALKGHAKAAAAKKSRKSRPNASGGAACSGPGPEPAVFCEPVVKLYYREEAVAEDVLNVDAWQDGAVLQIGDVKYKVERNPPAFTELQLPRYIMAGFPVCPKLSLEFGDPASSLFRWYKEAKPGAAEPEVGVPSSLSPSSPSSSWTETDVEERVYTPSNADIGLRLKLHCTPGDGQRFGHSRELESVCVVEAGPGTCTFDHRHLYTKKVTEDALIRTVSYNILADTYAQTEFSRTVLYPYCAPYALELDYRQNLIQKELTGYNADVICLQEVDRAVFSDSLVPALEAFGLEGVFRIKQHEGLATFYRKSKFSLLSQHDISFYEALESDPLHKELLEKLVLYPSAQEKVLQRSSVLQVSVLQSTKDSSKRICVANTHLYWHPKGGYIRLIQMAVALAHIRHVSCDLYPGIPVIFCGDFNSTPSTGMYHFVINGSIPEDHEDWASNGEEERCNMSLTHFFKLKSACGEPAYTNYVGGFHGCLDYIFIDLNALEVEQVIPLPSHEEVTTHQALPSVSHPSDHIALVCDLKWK
Sequence of AP3B1, O00203 (O00203 whole entry): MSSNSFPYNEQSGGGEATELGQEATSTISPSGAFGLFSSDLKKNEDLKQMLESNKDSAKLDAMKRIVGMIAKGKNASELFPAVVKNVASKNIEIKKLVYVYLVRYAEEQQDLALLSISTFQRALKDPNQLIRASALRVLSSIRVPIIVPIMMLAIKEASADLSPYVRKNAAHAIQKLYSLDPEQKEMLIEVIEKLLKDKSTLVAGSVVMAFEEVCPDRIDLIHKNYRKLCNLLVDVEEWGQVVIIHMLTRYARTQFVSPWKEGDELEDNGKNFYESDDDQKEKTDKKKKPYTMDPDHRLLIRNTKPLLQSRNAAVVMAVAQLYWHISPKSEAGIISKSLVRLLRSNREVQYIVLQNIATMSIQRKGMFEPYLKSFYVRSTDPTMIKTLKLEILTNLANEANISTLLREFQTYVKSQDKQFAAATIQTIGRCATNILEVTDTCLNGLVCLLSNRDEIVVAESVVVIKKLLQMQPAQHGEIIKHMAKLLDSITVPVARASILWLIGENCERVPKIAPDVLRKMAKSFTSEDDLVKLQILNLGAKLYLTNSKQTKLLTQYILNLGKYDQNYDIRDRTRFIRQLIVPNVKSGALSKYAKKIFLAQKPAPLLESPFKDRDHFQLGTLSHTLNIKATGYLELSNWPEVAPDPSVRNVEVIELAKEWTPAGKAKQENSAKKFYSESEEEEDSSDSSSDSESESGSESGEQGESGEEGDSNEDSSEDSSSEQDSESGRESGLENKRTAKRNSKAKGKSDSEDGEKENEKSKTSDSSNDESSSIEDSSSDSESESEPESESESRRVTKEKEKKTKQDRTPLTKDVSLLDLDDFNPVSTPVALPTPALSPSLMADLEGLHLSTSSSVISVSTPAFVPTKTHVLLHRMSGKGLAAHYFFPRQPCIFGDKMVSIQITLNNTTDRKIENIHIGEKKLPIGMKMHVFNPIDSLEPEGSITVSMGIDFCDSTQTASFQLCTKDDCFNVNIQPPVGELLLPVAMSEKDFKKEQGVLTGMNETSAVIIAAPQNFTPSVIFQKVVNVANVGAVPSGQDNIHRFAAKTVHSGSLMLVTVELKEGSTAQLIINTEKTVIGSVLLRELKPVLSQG
Sequence of SF3B1, O75533 (O75533 whole entry): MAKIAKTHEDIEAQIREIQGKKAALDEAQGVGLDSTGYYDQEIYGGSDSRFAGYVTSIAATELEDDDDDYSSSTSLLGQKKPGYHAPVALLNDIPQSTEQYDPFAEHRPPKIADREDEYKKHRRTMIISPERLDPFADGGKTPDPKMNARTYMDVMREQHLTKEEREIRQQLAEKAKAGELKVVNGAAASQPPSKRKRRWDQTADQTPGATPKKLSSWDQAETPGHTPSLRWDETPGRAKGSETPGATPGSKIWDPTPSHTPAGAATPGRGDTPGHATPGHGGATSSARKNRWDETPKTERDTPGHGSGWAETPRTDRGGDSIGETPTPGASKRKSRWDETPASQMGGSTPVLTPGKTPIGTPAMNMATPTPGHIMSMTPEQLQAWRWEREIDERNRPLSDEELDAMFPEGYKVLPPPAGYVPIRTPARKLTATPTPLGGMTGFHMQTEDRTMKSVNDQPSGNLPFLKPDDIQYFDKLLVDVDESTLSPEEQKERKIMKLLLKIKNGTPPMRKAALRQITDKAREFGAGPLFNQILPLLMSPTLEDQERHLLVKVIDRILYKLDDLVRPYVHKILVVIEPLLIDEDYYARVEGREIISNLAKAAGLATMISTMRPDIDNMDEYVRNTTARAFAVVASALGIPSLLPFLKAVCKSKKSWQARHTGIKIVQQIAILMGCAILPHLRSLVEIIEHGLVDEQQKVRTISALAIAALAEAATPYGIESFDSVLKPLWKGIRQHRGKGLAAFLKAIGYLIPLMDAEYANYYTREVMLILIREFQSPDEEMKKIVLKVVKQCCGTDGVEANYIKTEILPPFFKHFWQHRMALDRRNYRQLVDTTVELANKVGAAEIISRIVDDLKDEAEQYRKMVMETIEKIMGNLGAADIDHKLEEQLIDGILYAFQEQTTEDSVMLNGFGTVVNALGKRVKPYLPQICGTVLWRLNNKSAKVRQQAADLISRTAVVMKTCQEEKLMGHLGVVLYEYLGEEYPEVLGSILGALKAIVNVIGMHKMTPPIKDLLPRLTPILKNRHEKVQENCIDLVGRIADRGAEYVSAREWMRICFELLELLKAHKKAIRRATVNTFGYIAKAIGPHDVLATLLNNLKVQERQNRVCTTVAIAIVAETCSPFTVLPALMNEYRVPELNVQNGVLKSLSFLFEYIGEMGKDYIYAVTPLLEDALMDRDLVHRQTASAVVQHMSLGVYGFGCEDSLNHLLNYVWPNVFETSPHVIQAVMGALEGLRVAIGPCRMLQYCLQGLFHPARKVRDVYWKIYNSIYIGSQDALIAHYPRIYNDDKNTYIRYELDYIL

Take NUP98, P52948: the cross-linked residues result in the assay with NUP205 is given as “K1040 - C1216”.

Consider PPP2R5D, Q14738, for which, in the assay with PDE12, the cross-linked residues result is on record as “K589 - C119”.

In the case of CALR, P27797, the cross-linked residues result with PDIA3 is “C105 - K129”. As for PGK1, P00558, the cross-linked residues result in the assay with PGK2 is “C108 - K30”. Consider SF3B1, O75533, for which the cross-linked residues entry with PHF5A (SIA) is recorded as “K554 - C49”. Regarding SF3B3, Q15393, the cross-linked residues result with PHF5A (SIAB) is recorded as “K137 - C11”. For the substance AP3B1, O00203, the cross-linked residues result with PKM is “K386 - C49”.

The values above are taken from PMC12701074.
